Experimental data: PubChem BioAssay AID1159580 (chemical genetic matrix, 2015)
The campaign covered roughly 5,500 compounds. About 2,000 (36%) were called active. Not shown: some 18% with an inconclusive outcome. Cut-off read from the data, not from the text of the source: active = normalized growth mostly below about 0.91 (no sharp cut-off); inconclusive = no clear call, values can overlap the other calls; inactive = mostly above about 0.92. The list shows a part of the results.

Experiment: chemical genetic growth profiling, strain panel (AID 1159580);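 note: tested at 20 µM; growth read once vehicle control cultures reached saturation at 30 °C; 1 = growth at the plate median or of vehicle wells; lower values mean less growth of the strain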
Conditions: growth OD
[1] = S. cerevisiae deletion strains, locus YAL013W, strain DEP1, hits give low values
[2] = S. cerevisiae deletion strains, locus YAL040C, strain CLN3, hits give low values
[3] = S. cerevisiae deletion strains, locus YCL061C, strain MRC1 (second series), hits give low values
[4] = S. cerevisiae deletion strains, locus YDR150W, strain NUM1, hits give low values
[5] = S. cerevisiae deletion strains, locus YDR363W, strain ESC2, hits give low values
[6] = S. cerevisiae deletion strains, locus YER002W, strain NOP16, hits give low values
[7] = S. cerevisiae deletion strains, locus YGR078C, strain PAC10, hits give low values
[8] = S. cerevisiae deletion strains, locus YMR307W, strain GAS1, hits give low values
[9] = S. cerevisiae deletion strains, locus YNL153C, strain GIM3, hits give low values
[10] = S. cerevisiae deletion strains, locus YNL175C, strain NOP13, hits give low values
[11] = S. cerevisiae deletion strains, locus YNL197C, strain WHI3, hits give low values
[12] = S. cerevisiae deletion strains, locus YNL224C, strain SQS1, hits give low values
[13] = S. cerevisiae deletion strains, locus YNL322C, strain KRE1, hits give low values
[14] = S. cerevisiae deletion strains, locus YOR083W, strain WHI5 (second series), hits give low values
[15] = S. cerevisiae deletion strains, locus YJR075W, strain HOC1, hits give low values
[16] = S. cerevisiae deletion strains, locus YMR263W, strain SAP30, hits give low values
[17] = S. cerevisiae deletion strains, locus YNL128W, strain TEP1, hits give low values
[18] = S. cerevisiae deletion strains, locus YPL241C, strain CIN2, hits give low values
[19] = S. cerevisiae deletion strains, locus YBR229C, strain ROT2, hits give low values
[20] = S. cerevisiae deletion strains, locus YCL061C, strain MRC1, hits give low values
[21] = S. cerevisiae deletion strains, locus YDL101C, strain DUN1, hits give low values
[22] = S. cerevisiae deletion strains, locus YEL061C, strain CIN8, hits give low values
[23] = S. cerevisiae deletion strains, locus YHR030C, strain SLT2, hits give low values
[24] = S. cerevisiae deletion strains, locus YHR087W, strain rtc3, hits give low values
[25] = S. cerevisiae deletion strains, locus YJR043C, strain POL32, hits give low values
[26] = S. cerevisiae deletion strains, locus YLR039C, strain RIC1, hits give low values
[27] = S. cerevisiae deletion strains, locus YLR058C, strain SHM2 (second series), hits give low values
[28] = S. cerevisiae deletion strains, locus YLR085C, strain ARP6, hits give low values
[29] = S. cerevisiae deletion strains, locus YLR262C, strain YPT6, hits give low values
[30] = S. cerevisiae deletion strains, locus YML094W, strain GIM5, hits give low values
[31] = S. cerevisiae deletion strains, locus YMR219W, strain ESC1, hits give low values
[32] = S. cerevisiae deletion strains, locus YNL298W, strain CLA4 (second series), hits give low values
[33] = S. cerevisiae deletion strains, locus YNR030W, strain Alg12, hits give low values
[34] = S. cerevisiae deletion strains, locus YPL055C, strain LGE1, hits give low values
[35] = S. cerevisiae deletion strains, locus YPR135W, strain CTF4, hits give low values

Measured: normalized growth

Cn1ccc2cc3c(cc21)CCN3C(=O)Nc1cccnc1
inactive: [1] 0.995 | [2] 1 | [3] 1.01 | [4] 0.992 | [5] 0.999 | [6] 0.999 | [7] 0.998 | [8] 1.01 | [9] 0.976 | [10] 0.981 | [11] 1 | [12] 0.989 | [13] 1.01 | [14] 0.969

COc1cc2c(cc1C(F)(F)F)N(C(=O)Nc1cc(F)cc(-c3cccnc3)c1)CC2
active: [15] 1.11 [resistant]
inactive: [1] 1.01 | [2] 1.08 | [3] 1 | [4] 1.02 | [5] 1 | [6] 1.05 | [16] 1.01 | [17] 1.05 | [10] 1.01 | [11] 1.01 | [12] 1.02 | [13] 1.01 | [14] 0.9 | [18] 1.01

CN1CCc2cc(NC(=O)Nc3cccnc3)ccc21
inactive: [2] 0.994 | [3] 0.996 | [6] 0.996 | S. cerevisiae deletion strains, locus YGR229C, strain SMI1, hits give low values 0.988 | [17] 0.994 | [9] 1.01 | [10] 1.01 | [11] 0.992 | [12] 1.03 | [14] 0.977

c1ccc(C2CC2)c(OCC2=NCCN2)c1
inactive: [2] 1.05 | [3] 1.01 | [4] 1 | [5] 1.02 | [6] 0.98 | [7] 1.01 | [16] 1.01 | [10] 0.994 | [11] 0.984 | [12] 0.994 | [13] 0.999 | [14] 1.02 | [18] 1.01

O=C1CNC(=S)N1CCc1ccccn1
inactive: [1] 0.992 | [19] 0.987 | [20] 0.99 | [21] 0.978 | [4] 0.994 | [22] 0.999 | [7] 0.987 | [23] 0.951 | [24] 0.992 | [25] 0.991 | [15] 1.01 | [26] 0.973 | [27] 0.979 | [28] 1.02 | [29] 0.962 | [30] 0.945 | [31] 0.993 | [16] 1 | [8] 1.08 | [9] 1.01 | [32] 0.966 | [13] 0.983 | [33] 0.98 | S. cerevisiae deletion strains, locus YOL006C, strain TOP1, hits give low values 0.997 | [34] 0.998 | [18] 1.03 | [35] 0.914 | S. cerevisiae strains, strain wild type, hits give low values 0.969

O=C1c2cccc3c(SCCO)ccc(c23)C(=O)N1CCc1ccccn1
inactive: [1] 0.999 | [19] 0.997 | [20] 1 | [21] 1.09 | S. cerevisiae deletion strains, locus YDL134C, strain PPH21, hits give low values 1.01 | [4] 1.02 | [22] 1 | [7] 1.01 | [23] 0.903 | [24] 1 | [25] 0.994 | [15] 0.984 | [26] 1 | [27] 0.991 | [28] 0.948 | [29] 1 | [30] 1.01 | [31] 0.995 | [16] 1.01 | [17] 1 | [9] 0.995 | [32] 0.993 | [13] 0.996 | [33] 0.989 | [34] 1.03 | [18] 0.989 | [35] 0.907
active: S. cerevisiae deletion strains, locus YJL187C, strain SWE1, hits give low values 0.845
